# According to PubChem BioAssay (Tox21):
# Results filed as inconclusive are left out. Unmarked numbers belong to inactive results. Activity calls are given as the source filed them. Calls follow the shape of the dose curve; as a rule, active = well fitted cell-killing curve with a large enough effect in the repeat runs; inconclusive = weak or mixed curves, or effect the other way; inactive = flat fitted curve, though single readings scatter.
# Experiment: qHTS assay to identify small molecule antagonists of the estrogen related receptor signaling pathway with the pleiotropic PPARgamma coactivator (PGC) cell viability counter screen (AID 1224822)
# Details: ERR/PGC reporter cell line viability counter screen; series mostly up to 46.1 µM; viability change, negative = cytotoxic: at the top concentration
# How it was run: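 qHTS format, DMSO compound stocks pin-transferred onto PGC/ERR cells 6 h after plating; 17.5 h exposure at 37 C, then CellTiter-Fluor fluorescence.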
# % is scaled to controls: 0 for no effect and ±100 for the full control effect; potency is read from the fitted curve at half-maximal effect.
SMILES,"viability change, negative = cytotoxic [%]",Potency
COc1cc([C@@H]2c3cc4c(cc3[C@H](O)C3COC(=O)[C@@H]32)OCO4)cc(OC)c1OC (stereo not given in full),-23.7,
O=c1cc(N2CCOCC2)oc2c(-c3ccccc3)cccc12,-12.6,
CC[n+]1c(/C=C/C=C2/N(C)c3ccccc3C2(C)C)sc2ccccc21,,3.9 µM (active)
CC(C)(C)NCC(O)COc1nsnc1N1CCOCC1 (stereo not given),3.17,
C[C@]12C=CC(=O)C=C1CC[C@@H]1C2=CC[C@]2(C)[C@@H](C(=O)CN3CCN(c4cc(N5CCCC5)nc(N5CCCC5)n4)CC3)CC[C@@H]12,-13.6,
CC(=O)SC1CC2=CC(=O)CC[C@]2(C)C2CC[C@@]3(C)C(CC[C@@]34CCC(=O)O4)C12 (stereo not given in full),-8.6,
CC[C@H]1OC(=O)[C@H](C)C(O[C@H]2C[C@@](C)(OC)[C@@H](O)[C@H](C)O2)[C@H](C)[C@@H](OC2O[C@H](C)C[C@H](N(C)C)[C@H]2O)[C@](C)(O)C[C@@H](C)CN(C)[C@H](C)[C@@H](O)[C@]1(C)O (stereo not given in full),-20.6,
C[C@@H](N)C1CCC(C(=O)Nc2ccncc2)CC1 (stereo not given in full),5.71,
C=CCN1CCc2c(cc(O)c(O)c2Br)[C@@H](c2ccccc2)C1,-24,
O=C1NC(O)=NC1(c1ccccc1)c1ccccc1,5.63,
CCCCCCCCCCCCCCC[C@H](O)[C@H](N)CO,-13.9,
CC1=C(C(=O)O)N2C(=O)[C@@H](NC(=O)C(N)C3=CCC=CC3)[C@H]2SC1 (stereo not given in full),7.99,
CC(N)(Cc1ccc(O)c(O)c1)C(=O)O (stereo not given),-3.03,
CC(C)NC[C@H](O)COc1ccc(CC(N)=O)cc1,9.94,
O=[N+]([O-])c1ccc(CNc2nc(NCc3cccc(C(F)(F)F)c3)nc3nc[nH]c23)cc1,-19.3,
